Compound activity (PubChem BioAssay)
D1 potentiator: potentiators of human D1 dopamine receptor | HEK293 TREx D1 cells, calcium flux, dopamine EC20 potentiation | potentiation, % at 10 µM | hit rate 0.036% among 360,000; in the data active means potentiation above about 30%
TRHR PAM: TRH receptor (human) allosteric enhancement; hit rate 0.66% among 360,000; AID 493056; enhancement, % at 2 µM; P34981; TRHR cells, fluo-8 calcium fluorescence, EC20 TRH enhancement; in the data active means enhancement above about 30%
Target sequence (P34981 whole entry, looked up): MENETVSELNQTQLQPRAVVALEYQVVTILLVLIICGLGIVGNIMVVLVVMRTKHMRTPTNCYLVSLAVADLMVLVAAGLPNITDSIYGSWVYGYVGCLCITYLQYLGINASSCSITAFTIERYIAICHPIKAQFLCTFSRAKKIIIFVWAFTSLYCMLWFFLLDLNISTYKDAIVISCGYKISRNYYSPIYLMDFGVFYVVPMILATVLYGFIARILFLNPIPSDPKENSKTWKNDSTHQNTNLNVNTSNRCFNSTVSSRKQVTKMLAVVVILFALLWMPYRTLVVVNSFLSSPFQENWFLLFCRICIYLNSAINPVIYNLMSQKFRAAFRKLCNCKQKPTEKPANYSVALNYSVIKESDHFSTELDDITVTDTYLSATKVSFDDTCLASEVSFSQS
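TRHR-expressing cells loaded with fluo-8 calcium dye were read kinetically (ex 480/em 530) during compound addition, then stimulated with an EC20 of TRH (10 nM final). Enhancement of the Gq-mediated intracellular calcium response was scored.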
TRHR agonist: agonists of human TRH receptor; P34981; TRHR cells, calcium flux fluo-8, FDSS agonist mode; hit rate 0.18% among 360,000; activation, % at 2 µM
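Agonist-mode FDSS calcium read (Ex 480/Em 530, 1 s cycles) in 1536-well TRHR cells with fluo-8 dye, after 10-cycle baseline and 23 nL compound addition; TRH at EC20 (10 nM final) added afterwards for the enhancer phase.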
D1 antag: blocks dopamine activation of the human D1 receptor | P21728 | HEK293 TREx D1 cells, calcium flux, dopamine EC80; stronger effect = lower value | activity change, negative = inhibition, % at 10 µM | hit rate 3.2% among 360,000; in the data active means activity change below about -30%
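Antagonism measured as reduced calcium response to an EC80 dopamine addition following 180 s compound pre-read; cells were inducible HEK293 Trex D1 plated overnight at 30 C, read kinetically at 1 cycle/sec.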
D1 agonist: agonists of human D1 dopamine receptor | P21728 | hit rate 1% among 360,000 | activation, % at 2 µM | AID 504660 | HEK293 T-REx D1 cells, calcium flux, agonist mode
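Agonism was scored from calcium flux recorded over 180 s (1 read/s) after pintool compound addition, following a 10-cycle baseline. Cells were inducible force-coupled HEK293 TREx D1, plated overnight at 30 C and loaded with no-wash calcium dye.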
Hits are given with their value; i = inactive; nt = no result given. The list is not random: actives were taken first. Their share in the collection is about 4.7%. Unless noted, no stated cut-off is given here; in the data, active means activation above about 30%; inactive means the rest.

SMILES	D1 potentiator	TRHR PAM	TRHR agonist	D1 antag	D1 agonist
Cc1c(C(=O)O)sc2nc(-c3cccs3)cc(C(F)(F)F)c12	i	i	i	i	i
CN1C(=O)c2cccc3c(S(=O)(=O)Nc4ccccn4)ccc1c23	i	i	i	i	i
O=C(NC(NNc1ccc([N+](=O)[O-])cc1)(C(F)(F)F)C(F)(F)F)c1ccc(Cl)cc1	i	i	i	-54	31
COc1ccc(CNC(=O)C2CCCN(S(=O)(=O)N(C)c3ccc(F)cc3)C2)cc1OC (stereo not given)	i	i	i	i	i
Cc1ccc(Oc2ccc(NC(=O)Cn3ccsc3=N)cc2)cc1	i	i	i	i	85.1
Cc1ccc2nc(Nc3nc(-c4ccccc4)cc(=O)[nH]3)nc(C)c2c1	i	i	i	i	i
CCOC(=O)c1nn(C)c(C)c1Cl	i	i	i	-44	i
O=C(NC(NC(=S)Nc1cc(Cl)ccc1Cl)C(Cl)(Cl)Cl)c1ccco1 (stereo not given)	i	i	i	-40	i
Cc1nnsc1C(=O)Nc1ccc(S(=O)(=O)N2CCC(C)CC2)cc1	i	i	i	-48	i
COc1ccccc1CC(=O)N(Cc1ccccc1)c1cccc(C)c1	i	i	i	-31	i
CCCCn1c(N)c(N(CC(C)C)C(=O)CC2CCCC2)c(=O)[nH]c1=O	i	i	i	i	i
O=C(COC(=O)CCc1nc2ccccc2s1)Nc1cccc(S(=O)(=O)N2CCOCC2)c1	i	i	i	-43.6	i
CCOC(=O)C1CCCN(C(=O)c2cc3cc(F)ccc3[nH]2)C1 (stereo not given)	i	i	i	i	i
Cn1c(=O)c2c(SCC(=O)N3CCOCC3)nc(-c3ccccc3F)nc2n(C)c1=O	i	i	i	i	i
CC(C)c1ccc(Nc2c([N+](=O)[O-])c(=O)n(C)c3ccccc23)cc1	i	i	i	-49.6	i
CN(C(=O)c1ccccc1OCc1ccc(Cl)cc1)c1ccccc1	i	i	i	i	i
N#CC1(NC(=O)COC(=O)/C=C/c2ccc3ccccc3n2)CCCCC1	i	i	i	-50	i
O=[S+]([O-])(c1ccc2c(c1)OCCO2)N1CCN([S+](=O)([O-])c2ccc(F)cc2Cl)CC1	i	i	i	i	i
C#CCOCCOCCOCCNc1nc(N2CCN(C(=O)CCCCCCCCCCNC(=O)Cn3cc(C[C@@H](C)O)nn3)CC2)nc(N2CCN(C(=O)CCCCCCCCCCNC(=O)[C@@H](CCC(=O)O)n3cc(CCCCCN)nn3)CC2)n1	i	i	i	i	32
CCc1ccc(/C=C2\SC(=S)N(CCC(=O)NCCCN3CCOCC3)C2=O)cc1	i	i	i	-36.9	i
COc1cc(C)ccc1OCCCCOc1ccccc1C(C)=O	i	i	i	-49	i
N=C(N)SCc1ccc(Cl)cc1Cl	i	i	i	i	34
COCCN1C(=S)N[C@@H](c2ccccc2)C(C(=O)OC)=C1C	i	i	i	i	i
O=C(NCCCN1CCCC1=O)c1cccc(Oc2ccccc2)c1	i	i	i	i	i
Cn1c(-c2ccc(F)cc2)cnc1NCc1cccc(F)c1	i	i	i	i	i
SMILES	D1 potentiator	TRHR PAM	TRHR agonist	D1 antag	D1 agonist
Cc1ccccc1CNC(=O)c1cnc2sc(N3CCOCC3)nn2c1=O	i	i	i	i	i
CCc1ccccc1NC(=O)Nc1ccc2snnc2c1	i	i	i	i	33.1
Nc1nonc1C(=O)OCC(=O)N1CCOCC1	i	i	i	i	i
Clc1ccccc1C(c1ccccc1)(c1ccccc1)n1ccnc1	i	i	i	-34	i
CCOC(=O)c1c(C)[nH]c(C(=O)COC(=O)COc2ccccc2C)c1C	i	i	i	i	i
O=C(Nc1ccccc1)c1cccc(S(=O)(=O)Nc2ccccn2)c1	i	i	i	i	i
Cc1c(OC(C)C(=O)NC2CC(C)(C)NC(C)(C)C2)ccc2c3c(c(=O)oc12)CCC3 (stereo not given)	i	i	i	-49	i
Cc1c(C(=O)OCC(=O)N2CC(C)CC(C)C2)oc2ccccc12 (stereo not given)	i	i	i	i	i
CC1Cc2ccccc2N1S(=O)(=O)c1cccc(C(=O)NCc2ccccn2)c1 (stereo not given)	i	i	i	i	i
COC(=O)c1sc2cccc(F)c2c1S(=O)(=O)NCc1ccccc1Cl	i	i	i	i	i
Cn1cc(S(=O)(=O)N2CCCCC2)cc1C(=O)NCc1ccc(Cl)cc1	i	i	i	i	i
COc1ccc(OC)c(CN2CCN(Cc3cccc4ccccc34)CC2)c1	i	i	i	-67	i
